Experimental data: PubChem BioAssay (NCATS)
Results filed as inconclusive are left out. A structure can be active in one record and inactive in another. Activity calls are given as the source filed them. Calls follow the shape of the dose curve; as a rule, active = well fitted inhibition curve with a large enough effect; inconclusive = small, poorly fitted or top-dose-only effect; inactive = no such curve, though single readings can be large or run the other way.

Molecular target: Retinal dehydrogenase 2 (Homo sapiens) (UniProt O94788)
Assay: qHTS for Inhibitors of the Aldehyde Dehydrogenase Family (ALDH1A2) Confirmation screens (AID 2061314); also: nearly all actives have a fitted effect of over 65% in size; also: potency is read from the fitted curve at half-maximal effect; as to activity, negative = inhibition: % is scaled to controls: 0 for no effect and ±100 for the full control effect
Settings: ALDH1A2 enzyme inhibition qHTS confirmation; series mostly up to 45.9 µM; activity, negative = inhibition: at the top concentration

**Q.** Which Potency does the source give for `O=C(CCN1CCN(C(=O)OCc2cc(Cl)cc(Cl)c2)CC1)c1ccc2[nH]c(=O)oc2c1` here?
**A.** The Potency was 252 nM (active) and inactive.

**Q.** For `CCN(CC)CCOCCOC(=O)C(CC)(CC)c1ccccc1`, which “outcome” value is on record?
**A.** Its value is “inactive”.

**Q.** For `O=C(Nc1cc(C(F)(F)F)cc(C(F)(F)F)c1)c1cnc(Cl)nc1C(F)(F)F`, which “activity, negative = inhibition” value is on record?
**A.** The value was -1.75% (inactive).

**Q.** For `NC(Cc1c[nH]c2ccccc12)C(=O)NC(CCC(=O)O)C(=O)O` (configuration not stated), which “activity, negative = inhibition” value is on record?
**A.** Its value is -0.462% (inactive).

**Q.** How did the “activity, negative = inhibition” value turn out when `NC(N)=NCCC[C@H](NC(=O)c1sccc1NS(=O)(=O)c1cccc2nsnc12)C(=O)O` was run?
**A.** Its value is -8.8% (inactive).

**Q.** Which “activity, negative = inhibition” value does the source give for `N#Cc1ccc(C(=O)N2CCC3(CC2)N=C(N)c2c(F)ccc(F)c2N3)cn1` here?
**A.** The value was 3.93% (inactive).

**Q.** For `OC[C@H]1O[C@@H](n2cnc3c2NC=NC[C@H]3O)C[C@@H]1O`, which “outcome” value is on record?
**A.** Its value is “inactive”.

**Q.** `CCCCC1CCN(CCCN2C(=O)CCc3ccccc32)CC1` was tested. Which “activity, negative = inhibition” value did it give?
**A.** The value was -2.34% (inactive).

**Q.** `O=c1[nH]c2cccc(N3CCN(Cc4ccc(-c5ccccc5)cc4)CC3)c2o1` was tested. Which “outcome” value did it give?
**A.** Its value is “inactive”.

Molecular target: Retinaldehyde dehydrogenase 3 (Homo sapiens) (UniProt P47895)
Assay: qHTS for Inhibitors of the Aldehyde Dehydrogenase Family (ALDH1A3) Primary screen (AID 2061315);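 also: plate controls were DMSO vehicle for no effect and reference inhibitor for full effect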
Settings: ALDH inhibition qHTS; series mostly up to 56 µM; activity change, negative = inhibition: at the top concentration

**Q.** `O=C(CCN1CCN(C(=O)OCc2cc(Cl)cc(Cl)c2)CC1)c1ccc2[nH]c(=O)oc2c1` was tested. Which “activity change, negative = inhibition” value did it give?
**A.** The value was -19.5% (inactive).

**Q.** `CCN(CC)CCOCCOC(=O)C(CC)(CC)c1ccccc1` was tested. Which “activity change, negative = inhibition” value did it give?
**A.** The value was 7.56% (inactive).

**Q.** With `O=C(Nc1cc(C(F)(F)F)cc(C(F)(F)F)c1)c1cnc(Cl)nc1C(F)(F)F` as the molecule, how does the “activity change, negative = inhibition” value read?
**A.** Its value is -10.1% (inactive).

**Q.** Which “activity change, negative = inhibition” value does the source give for `NC(Cc1c[nH]c2ccccc12)C(=O)NC(CCC(=O)O)C(=O)O` (configuration not stated) here?
**A.** The value was 9.52% (inactive).

**Q.** Which “activity change, negative = inhibition” value does the source give for `NC(N)=NCCC[C@H](NC(=O)c1sccc1NS(=O)(=O)c1cccc2nsnc12)C(=O)O` here?
**A.** The value was 4.88% (inactive).

**Q.** With `N#Cc1ccc(C(=O)N2CCC3(CC2)N=C(N)c2c(F)ccc(F)c2N3)cn1` as the molecule, how does the “activity change, negative = inhibition” value read?
**A.** The value was 3.31% (inactive).

**Q.** Which “activity change, negative = inhibition” value does the source give for `OC[C@H]1O[C@@H](n2cnc3c2NC=NC[C@H]3O)C[C@@H]1O` here?
**A.** The value was 9.19% (inactive).

**Q.** Which “activity change, negative = inhibition” value does the source give for `CCCCC1CCN(CCCN2C(=O)CCc3ccccc32)CC1` here?
**A.** Its value is -17% (inactive).

**Q.** For `O=c1[nH]c2cccc(N3CCN(Cc4ccc(-c5ccccc5)cc4)CC3)c2o1`, which “activity change, negative = inhibition” value is on record?
**A.** Its value is 6.46% (inactive).

Molecular target: Aldehyde dehydrogenase 1A1 (Homo sapiens) (UniProt P00352)
Assay: qHTS for Inhibitors of the Aldehyde Dehydrogenase Family (ALDH1A1) Confirmatory screens (AID 2061316); also: nearly all actives have a fitted effect of over 65% in size; also: potency is read from the fitted curve at half-maximal effect; as to activity change, negative = inhibition: % is scaled to controls: 0 for no effect and ±100 for the full control effect
Settings: ALDH inhibition qHTS; series mostly up to 47.3 µM; activity change, negative = inhibition: at the top concentration

**Q.** For `O=C(CCN1CCN(C(=O)OCc2cc(Cl)cc(Cl)c2)CC1)c1ccc2[nH]c(=O)oc2c1`, which Potency is on record?
**A.** Its Potency is 0.252 µM (active).

**Q.** `CCN(CC)CCOCCOC(=O)C(CC)(CC)c1ccccc1` was tested. Which “outcome” value did it give?
**A.** Its value is “inactive”.

**Q.** With `O=C(Nc1cc(C(F)(F)F)cc(C(F)(F)F)c1)c1cnc(Cl)nc1C(F)(F)F` as the molecule, how does the “activity change, negative = inhibition” value read?
**A.** The value was -19% (inactive).

**Q.** How did the “activity change, negative = inhibition” value turn out when `NC(Cc1c[nH]c2ccccc12)C(=O)NC(CCC(=O)O)C(=O)O` (configuration not stated) was run?
**A.** Its value is -13.1% (inactive).

**Q.** `NC(N)=NCCC[C@H](NC(=O)c1sccc1NS(=O)(=O)c1cccc2nsnc12)C(=O)O` was tested. Which “activity change, negative = inhibition” value did it give?
**A.** The value was -11.8% (inactive).

**Q.** With `N#Cc1ccc(C(=O)N2CCC3(CC2)N=C(N)c2c(F)ccc(F)c2N3)cn1` as the molecule, how does the “activity change, negative = inhibition” value read?
**A.** Its value is -17.8% (inactive).

**Q.** With `OC[C@H]1O[C@@H](n2cnc3c2NC=NC[C@H]3O)C[C@@H]1O` as the molecule, how does the “activity change, negative = inhibition” value read?
**A.** Its value is -0.381% (inactive).

**Q.** How did the “outcome” value turn out when `CCCCC1CCN(CCCN2C(=O)CCc3ccccc32)CC1` was run?
**A.** Its value is “inactive”.

**Q.** How did the “activity change, negative = inhibition” value turn out when `O=c1[nH]c2cccc(N3CCN(Cc4ccc(-c5ccccc5)cc4)CC3)c2o1` was run?
**A.** The value was -16.4% (inactive).
